What was measured:
[1] = biological target: Mitogen-activated protein kinase kinase kinase kinase 4 (Homo sapiens) (UniProt O95819); conditions: at 1 µM;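 further: reported figure is an averaged inhibition value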
[2] = biological target: Dual specificity mitogen-activated protein kinase kinase 1 (Homo sapiens) (UniProt Q02750); conditions: at 0.1 µM
[3] = biological target: Dual specificity mitogen-activated protein kinase kinase 1 (Homo sapiens) (UniProt Q02750); conditions: at 1 µM
[4] = biological target: Misshapen-like kinase 1 (Homo sapiens) (UniProt Q8N4C8); conditions: at 0.1 µM
[5] = biological target: Misshapen-like kinase 1 (Homo sapiens) (UniProt Q8N4C8); conditions: at 1 µM
[6] = biological target: T1, Serine/threonine-protein kinase 4 (Homo sapiens) (UniProt Q13043); conditions: at 0.1 µM
T1 sequence (whole entry): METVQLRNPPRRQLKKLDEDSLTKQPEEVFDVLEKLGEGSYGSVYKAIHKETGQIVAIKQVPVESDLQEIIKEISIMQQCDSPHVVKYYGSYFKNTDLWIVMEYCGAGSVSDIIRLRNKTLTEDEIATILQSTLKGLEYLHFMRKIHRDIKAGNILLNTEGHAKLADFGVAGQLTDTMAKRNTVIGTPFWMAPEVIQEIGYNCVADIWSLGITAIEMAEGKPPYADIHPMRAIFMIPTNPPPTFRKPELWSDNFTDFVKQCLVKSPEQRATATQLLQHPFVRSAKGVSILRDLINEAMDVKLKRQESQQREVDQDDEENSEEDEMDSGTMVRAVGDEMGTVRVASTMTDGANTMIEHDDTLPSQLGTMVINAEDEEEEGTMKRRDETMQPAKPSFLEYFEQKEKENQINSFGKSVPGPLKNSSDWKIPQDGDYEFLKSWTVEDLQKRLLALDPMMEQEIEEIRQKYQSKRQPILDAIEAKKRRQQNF

[7] = biological target: T1, Serine/threonine-protein kinase 4 (Homo sapiens); conditions: at 1 µM
[8] = biological target: T2, Serine/threonine-protein kinase 3 (Homo sapiens) (UniProt Q13188); conditions: at 0.1 µM
T2 sequence (whole entry): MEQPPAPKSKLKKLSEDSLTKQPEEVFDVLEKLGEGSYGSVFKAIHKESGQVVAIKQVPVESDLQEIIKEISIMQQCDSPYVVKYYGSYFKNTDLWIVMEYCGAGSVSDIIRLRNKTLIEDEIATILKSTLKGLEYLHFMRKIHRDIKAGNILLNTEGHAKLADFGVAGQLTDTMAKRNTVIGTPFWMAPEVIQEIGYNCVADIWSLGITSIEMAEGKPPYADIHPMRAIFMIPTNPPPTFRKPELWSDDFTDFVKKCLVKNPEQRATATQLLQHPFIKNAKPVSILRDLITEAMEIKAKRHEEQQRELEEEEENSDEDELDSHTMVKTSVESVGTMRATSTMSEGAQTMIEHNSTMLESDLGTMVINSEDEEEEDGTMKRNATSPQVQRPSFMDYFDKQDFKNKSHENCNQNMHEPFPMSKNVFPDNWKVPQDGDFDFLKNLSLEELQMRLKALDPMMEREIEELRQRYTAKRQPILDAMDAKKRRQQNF

[9] = biological target: T2, Serine/threonine-protein kinase 3 (Homo sapiens); conditions: at 1 µM
[10] = biological target: Serine/threonine-protein kinase 26 (Homo sapiens) (UniProt Q9P289); conditions: at 0.1 µM
[11] = biological target: Serine/threonine-protein kinase 26 (Homo sapiens) (UniProt Q9P289); conditions: at 1 µM
[12] = biological target: Serine/threonine-protein kinase PAK 1 (Homo sapiens) (UniProt Q13153); conditions: at 0.1 µM
[13] = biological target: Serine/threonine-protein kinase PAK 1 (Homo sapiens) (UniProt Q13153); conditions: at 1 µM
[14] = biological target: Serine/threonine-protein kinase PAK 2 (Homo sapiens) (UniProt Q13177); conditions: at 0.1 µM
[15] = biological target: Serine/threonine-protein kinase PAK 2 (Homo sapiens) (UniProt Q13177); conditions: at 1 µM
[16] = biological target: Serine/threonine-protein kinase PAK 3 (Homo sapiens) (UniProt O75914); conditions: at 0.1 µM
[17] = biological target: Serine/threonine-protein kinase PAK 3 (Homo sapiens) (UniProt O75914); conditions: at 1 µM
[18] = biological target: Serine/threonine-protein kinase PAK 5 (Homo sapiens) (UniProt Q9P286); conditions: at 0.1 µM
[19] = biological target: Serine/threonine-protein kinase PAK 6 (Homo sapiens) (UniProt Q9NQU5); conditions: at 0.1 µM;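 further: mean PAK6 inhibition reported from the GSK PKIS screen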
[20] = biological target: Serine/threonine-protein kinase PAK 5 (Homo sapiens) (UniProt Q9P286); conditions: at 1 µM

Serine/threonine-protein kinase PAK 3 (Homo sapiens), sequence (O75914 whole entry, looked up): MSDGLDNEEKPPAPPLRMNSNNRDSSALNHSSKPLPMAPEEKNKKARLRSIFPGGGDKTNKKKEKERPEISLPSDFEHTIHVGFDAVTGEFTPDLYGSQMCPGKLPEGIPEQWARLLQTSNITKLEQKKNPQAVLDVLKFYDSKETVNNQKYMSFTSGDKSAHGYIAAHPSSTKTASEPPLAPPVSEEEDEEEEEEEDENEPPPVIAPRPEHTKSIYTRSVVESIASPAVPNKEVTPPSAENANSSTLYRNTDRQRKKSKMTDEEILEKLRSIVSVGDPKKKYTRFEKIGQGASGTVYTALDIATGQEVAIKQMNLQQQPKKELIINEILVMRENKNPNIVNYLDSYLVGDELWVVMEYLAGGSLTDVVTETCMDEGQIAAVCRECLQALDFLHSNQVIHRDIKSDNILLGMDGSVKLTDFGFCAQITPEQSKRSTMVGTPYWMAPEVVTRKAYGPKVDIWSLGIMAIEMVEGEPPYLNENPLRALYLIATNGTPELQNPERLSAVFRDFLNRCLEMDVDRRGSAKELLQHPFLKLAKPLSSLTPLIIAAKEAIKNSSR
Serine/threonine-protein kinase 26 (Homo sapiens), sequence (Q9P289 2-416 limits assumed): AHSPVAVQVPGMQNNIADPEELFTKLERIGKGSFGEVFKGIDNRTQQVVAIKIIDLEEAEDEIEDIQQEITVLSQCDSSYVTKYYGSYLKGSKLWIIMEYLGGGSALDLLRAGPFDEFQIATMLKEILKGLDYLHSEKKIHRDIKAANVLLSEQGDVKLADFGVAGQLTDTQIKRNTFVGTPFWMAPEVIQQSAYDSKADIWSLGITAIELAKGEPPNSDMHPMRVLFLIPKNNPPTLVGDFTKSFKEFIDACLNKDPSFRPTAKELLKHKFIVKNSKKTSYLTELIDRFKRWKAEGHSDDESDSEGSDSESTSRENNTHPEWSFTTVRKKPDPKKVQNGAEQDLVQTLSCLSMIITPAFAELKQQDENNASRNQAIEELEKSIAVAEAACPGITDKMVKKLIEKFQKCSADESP
Serine/threonine-protein kinase PAK 1 (Homo sapiens), sequence (Q13153 whole entry): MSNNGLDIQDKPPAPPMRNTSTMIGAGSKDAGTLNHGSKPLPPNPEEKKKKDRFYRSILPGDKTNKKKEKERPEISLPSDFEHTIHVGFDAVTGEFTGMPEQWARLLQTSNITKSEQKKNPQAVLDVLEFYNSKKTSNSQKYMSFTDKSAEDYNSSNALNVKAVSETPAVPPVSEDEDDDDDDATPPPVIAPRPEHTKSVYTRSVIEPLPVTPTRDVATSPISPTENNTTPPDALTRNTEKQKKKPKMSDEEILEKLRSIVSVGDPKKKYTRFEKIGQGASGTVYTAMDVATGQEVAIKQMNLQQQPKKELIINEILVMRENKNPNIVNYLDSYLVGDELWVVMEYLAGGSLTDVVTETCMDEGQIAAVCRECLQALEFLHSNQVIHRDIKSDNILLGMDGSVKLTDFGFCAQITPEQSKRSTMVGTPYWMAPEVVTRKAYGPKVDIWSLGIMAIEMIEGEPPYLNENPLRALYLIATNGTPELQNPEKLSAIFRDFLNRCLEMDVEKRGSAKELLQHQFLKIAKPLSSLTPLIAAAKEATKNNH
Serine/threonine-protein kinase PAK 5 (Homo sapiens), sequence (Q9P286 whole entry, looked up): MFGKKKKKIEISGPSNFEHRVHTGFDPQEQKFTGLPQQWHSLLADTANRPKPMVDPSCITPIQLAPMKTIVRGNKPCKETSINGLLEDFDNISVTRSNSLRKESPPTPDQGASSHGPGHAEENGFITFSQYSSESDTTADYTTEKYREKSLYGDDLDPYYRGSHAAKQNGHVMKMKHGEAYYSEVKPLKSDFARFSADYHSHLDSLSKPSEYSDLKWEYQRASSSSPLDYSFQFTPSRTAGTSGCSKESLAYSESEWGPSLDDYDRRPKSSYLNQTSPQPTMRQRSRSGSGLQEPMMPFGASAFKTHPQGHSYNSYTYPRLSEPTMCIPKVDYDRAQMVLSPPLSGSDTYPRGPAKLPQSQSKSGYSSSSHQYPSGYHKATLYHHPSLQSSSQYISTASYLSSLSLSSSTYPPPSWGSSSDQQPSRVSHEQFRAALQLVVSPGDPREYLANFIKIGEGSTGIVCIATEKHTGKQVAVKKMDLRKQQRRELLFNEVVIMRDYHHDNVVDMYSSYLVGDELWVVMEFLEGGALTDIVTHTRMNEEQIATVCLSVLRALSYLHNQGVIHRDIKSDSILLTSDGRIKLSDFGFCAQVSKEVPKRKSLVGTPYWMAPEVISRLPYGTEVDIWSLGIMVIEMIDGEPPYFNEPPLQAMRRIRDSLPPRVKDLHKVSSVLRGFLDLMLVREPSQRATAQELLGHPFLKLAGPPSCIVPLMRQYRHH
Serine/threonine-protein kinase PAK 2 (Homo sapiens), sequence (Q13177 whole entry): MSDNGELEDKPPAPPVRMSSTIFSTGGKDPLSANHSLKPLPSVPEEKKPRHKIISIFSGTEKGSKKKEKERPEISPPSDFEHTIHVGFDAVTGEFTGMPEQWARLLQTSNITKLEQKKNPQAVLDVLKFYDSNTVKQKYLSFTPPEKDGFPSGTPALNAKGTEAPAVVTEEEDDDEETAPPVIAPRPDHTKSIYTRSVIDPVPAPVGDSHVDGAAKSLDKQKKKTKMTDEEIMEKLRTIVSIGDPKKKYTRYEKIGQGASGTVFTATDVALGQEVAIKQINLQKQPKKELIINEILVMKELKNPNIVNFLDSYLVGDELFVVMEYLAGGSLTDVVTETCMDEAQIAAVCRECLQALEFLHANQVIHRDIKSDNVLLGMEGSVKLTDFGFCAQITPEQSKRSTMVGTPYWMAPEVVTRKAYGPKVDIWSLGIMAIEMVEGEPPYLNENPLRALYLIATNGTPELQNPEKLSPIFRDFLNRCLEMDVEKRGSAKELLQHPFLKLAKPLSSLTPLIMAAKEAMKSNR
Mitogen-activated protein kinase kinase kinase kinase 4 (Homo sapiens), sequence (O95819 2-1239 limits assumed): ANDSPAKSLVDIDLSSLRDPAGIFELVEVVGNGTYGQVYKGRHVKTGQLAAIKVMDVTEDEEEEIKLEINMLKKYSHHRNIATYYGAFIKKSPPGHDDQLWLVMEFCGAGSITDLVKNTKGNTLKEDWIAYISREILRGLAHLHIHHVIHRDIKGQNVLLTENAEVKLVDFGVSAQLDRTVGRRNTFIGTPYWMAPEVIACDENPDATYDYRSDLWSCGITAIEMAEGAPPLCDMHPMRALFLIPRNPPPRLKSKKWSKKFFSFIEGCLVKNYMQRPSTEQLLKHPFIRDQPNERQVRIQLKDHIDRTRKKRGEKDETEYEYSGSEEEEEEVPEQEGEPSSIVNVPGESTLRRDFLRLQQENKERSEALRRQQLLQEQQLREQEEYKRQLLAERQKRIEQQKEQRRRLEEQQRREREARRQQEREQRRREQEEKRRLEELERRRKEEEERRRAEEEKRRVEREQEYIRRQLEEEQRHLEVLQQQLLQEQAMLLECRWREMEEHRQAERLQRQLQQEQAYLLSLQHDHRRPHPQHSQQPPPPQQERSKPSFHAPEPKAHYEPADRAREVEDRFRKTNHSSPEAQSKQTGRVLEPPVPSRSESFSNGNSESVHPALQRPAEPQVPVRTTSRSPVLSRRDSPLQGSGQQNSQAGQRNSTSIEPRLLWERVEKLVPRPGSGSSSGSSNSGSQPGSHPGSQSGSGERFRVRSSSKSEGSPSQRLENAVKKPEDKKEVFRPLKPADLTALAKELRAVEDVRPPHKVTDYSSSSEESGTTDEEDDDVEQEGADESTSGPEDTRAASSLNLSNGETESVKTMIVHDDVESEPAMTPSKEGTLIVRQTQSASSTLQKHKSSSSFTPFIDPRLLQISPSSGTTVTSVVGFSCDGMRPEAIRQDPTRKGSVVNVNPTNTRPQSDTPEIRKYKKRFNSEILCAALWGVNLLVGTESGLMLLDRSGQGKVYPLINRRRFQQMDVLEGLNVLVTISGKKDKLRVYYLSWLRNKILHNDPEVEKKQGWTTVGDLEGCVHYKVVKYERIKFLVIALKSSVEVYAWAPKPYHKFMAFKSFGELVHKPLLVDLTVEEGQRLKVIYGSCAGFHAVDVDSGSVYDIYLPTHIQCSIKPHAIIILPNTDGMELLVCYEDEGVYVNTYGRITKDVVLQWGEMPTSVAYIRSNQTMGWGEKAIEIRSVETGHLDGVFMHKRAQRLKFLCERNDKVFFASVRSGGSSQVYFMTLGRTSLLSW
Dual specificity mitogen-activated protein kinase kinase 1 (Homo sapiens), sequence (Q02750 whole entry): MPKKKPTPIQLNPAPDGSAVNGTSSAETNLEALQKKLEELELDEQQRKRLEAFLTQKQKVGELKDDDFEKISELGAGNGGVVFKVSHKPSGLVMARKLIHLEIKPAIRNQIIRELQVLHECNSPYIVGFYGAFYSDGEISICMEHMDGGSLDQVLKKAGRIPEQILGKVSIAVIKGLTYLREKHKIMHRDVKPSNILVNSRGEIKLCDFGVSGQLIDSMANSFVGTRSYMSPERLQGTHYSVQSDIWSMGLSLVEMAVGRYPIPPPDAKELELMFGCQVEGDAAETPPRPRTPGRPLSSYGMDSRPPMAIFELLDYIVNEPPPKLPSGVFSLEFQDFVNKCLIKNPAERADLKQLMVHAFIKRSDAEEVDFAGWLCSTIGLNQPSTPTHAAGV

Row | SMILES | inhibition [1] | inhibition [2] | inhibition [3] | inhibition [4] | inhibition [5] | inhibition [6] | inhibition [7] | inhibition [8] | inhibition [9] | inhibition [10] | inhibition [11] | inhibition [12] | inhibition [13] | inhibition [14] | inhibition [15] | inhibition [16] | inhibition [17] | inhibition [18] | inhibition [19] | inhibition [20]
1 | CCn1c(-c2nonc2N)nc2ccc(F)cc21 | 9.77% | 9.94% | 7.03% | 6.88% | 9.59% | 5.88% | 5.97% | 6.38% | 6.55% | -1.73% | 3.36% | 12% | 11.2% | 3.1% | 3.8% | 7.78% | 6.52% | -1.6% | 2.06% | –
2 | COc1ccc(-c2nn3ncccc3c2-c2ccnc(Nc3cccc(C(F)(F)F)c3)n2)cc1 | 4.62% | 1.9% | 2.55% | 5.18% | 5.08% | 1.69% | 2.89% | 4.76% | 5.12% | -0.3% | -0.52% | 6.36% | 5.19% | 0.91% | -0.8% | 3.37% | 3.1% | 1.8% | -2.15% | 1.57%
3 | CCOc1nccc2c1nc(-c1nonc1N)n2CC | 14.3% | 3.44% | 3.14% | 5.33% | 13.8% | 12.1% | 22.7% | 11.4% | 21.8% | 0.4% | -0.82% | 5.11% | 2.07% | 0.86% | 1.74% | 3.24% | 4.4% | 7.54% | 5.85% | 6.11%
4 | CCS(=O)(=O)c1ccc(OC)c(Nc2ncc(-c3cccc(OC)c3)o2)c1 | 25.9% | 2.58% | 3.57% | 5.68% | 16.8% | 6.63% | 10.6% | 6.69% | 7.22% | -1.42% | -4.12% | 2.01% | 5.71% | 2.79% | 1.98% | 3.24% | 2.36% | 6.72% | -4.37% | -1.57%
5 | CN(C)CCCn1c(-c2nonc2N)nc2cnccc21 | 6.52% | 4.6% | 3.75% | 5.65% | 6.29% | 4.23% | 4.03% | 3.78% | 4.52% | -1.82% | -1.75% | 6.36% | 9.52% | 1.48% | 2.17% | 4.61% | 5.23% | – | 7.58% | -5.06%
6 | Cc1ccc2c(-c3ccnc(Nc4ccc5c(c4)OCCO5)n3)c(-c3ccc(C(F)(F)F)cc3)nn2n1 | -0.58% | 1.89% | 1.58% | 0.81% | -1.31% | 0.92% | 3.55% | 0.03% | 2.76% | 1.07% | 0.53% | 0.57% | 2.13% | 0.68% | -0.11% | 2% | 0.74% | -9.67% | 7.58% | -4.92%
7 | Cc1ccc2c(c1)/C(=N/Nc1ccc(S(N)(=O)=O)cc1)C(=O)N2 | 72.3% | 0.13% | 1.05% | 16.2% | 61.8% | 16.4% | 65.9% | 11% | 55% | 0.66% | 17.1% | -1.7% | 5.13% | 0.16% | -0.31% | 0.21% | -1.09% | -8.51% | -4.78% | –
8 | NS(=O)(=O)c1ccc(NC=C2C(=O)Nc3ccc4ncsc4c32)cc1 | 79% | 17.5% | 68.3% | 62.9% | 78.9% | 74.5% | 80.4% | 73.1% | 78.2% | 62.1% | 78.9% | 7.91% | 8.35% | 2.5% | 4.68% | 5.33% | 6.6% | – | 0.36% | 5.11%
9 | O=C1Nc2ccccc2/C1=C/Nc1ccc2[nH]c(=O)[nH]c2c1 | 75.4% | 8.19% | 6.88% | 17.4% | 64.3% | 18.1% | 67.2% | 15.5% | 59.4% | -1.35% | 2.72% | 10.5% | 7.51% | 0.87% | 1.53% | 7.05% | 5.03% | 5.25% | -6.58% | 3.2%
10 | NS(=O)(=O)c1cccc(Nc2cc(-c3ccc(F)cc3)n[nH]2)c1 | 69.9% | 5.05% | 3.82% | 14.6% | 59.5% | 8.09% | 16.1% | 7.41% | 13.4% | -0.02% | 0.86% | 3.94% | 8.53% | 1.36% | 1.54% | 3.88% | 4.82% | 10.3% | 2.82% | 11.7%
11 | Nc1ccc(C#Cc2cncnc2Nc2ccc(OCc3cccc(F)c3)c(Cl)c2)cc1 | 0.49% | 2.6% | 3.23% | 3.73% | 1.66% | 2.07% | 2.02% | 3.2% | 4.05% | -0.87% | -2.17% | 0.57% | 1.46% | 0.83% | 0.22% | 3.57% | 2.79% | 0.61% | -4.23% | 2.79%
12 | Cc1cc(Cl)cc2c1NC(=O)C2=NNc1ccc(S(N)(=O)=O)cc1 | 56.5% | 3.39% | 2.09% | 10% | 42.5% | 4.01% | 7.11% | 3.69% | 6.48% | 0.59% | -0.49% | 0.68% | 1.71% | 1.05% | 0.72% | 3.63% | 4.8% | -4.18% | 2.65% | -1.19%
13 | Cc1nc(-c2ccccc2)n2nc(NCCCN3CCOCC3)ncc12 | 5.45% | 2.79% | 4.46% | 4.74% | 5.12% | 1.32% | 4% | 2.92% | 4.68% | – | 0.4% | 2.24% | 6.68% | 0.56% | 0.27% | 1.98% | 4.33% | 1.91% | -9.04% | 1.28%
